Results reported in PubChem BioAssay.
For some assays here: Results with a measured potency or affinity are listed apart. Activity calls are given as the source filed them. Unless noted, the rule behind the calls is not given here.

Experiments:
[1] = antimalarial activity against Dd2 strain (AID 2302;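 active = growth inhibition above 50% at the single 2 µM test dose, taken to imply half-maximal potency below 2 µM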;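 note: 0% = DMSO untreated growth and 100% = chloroquine plus artemisinin killed control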); conditions: P. falciparum Dd2 in RBCs, LDH growth readout, 72 h; at 2 µM; hits give high values
[2] = HepG2 cytotoxicity, primary screen, cytotoxicity control for P. falciparum antimalarial project, cell-based, ATP luminescence (AID 2303;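 active = inhibition above 50%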;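 note: 0% = DMSO wells and 100% = digitonin-killed cells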); conditions: HepG2 viability, 24-48 h, at 10 µM, hits give high values
[3] = biological target: L-lactate dehydrogenase (Plasmodium falciparum (isolate CDC / Honduras)) (UniProt Q27743); test: PfLDH activity inhibition – cell lysate, 3D7 strain, counter-screen for P. falciparum growth inhibition project (AID 2304);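 note: 0% = vehicle and 100% = reference inhibitor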; conditions: P. falciparum 3D7 crude extract, LDH APAD/NBT absorbance; at 2 µM; hits give high values
[4] = inhibition of 3D7 malaria parasite growth – strain 3D7 (AID 2306);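 note: 0% = DMSO wells and 100% = chloroquine plus artemisinin control wells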; conditions: P. falciparum 3D7 erythrocytic growth, LDH absorbance, 72 h; at 2 µM; hits give high values
[5] = biological target: Calcium-dependent protein kinase 1 (Plasmodium falciparum (isolate 3D7)) (UniProt P62344); test: PfCDPK1 kinase inhibitors, biochemical, TCAMS library (AID 1159585; cut-off not given, nearly all actives have IC50 up to about 0.98 µM;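 note: inhibitors leave more ATP so luminescence rises with inhibition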); conditions: recombinant PfCDPK1, Kinase-Glo ATP depletion luminescence
[6] = biological target: Plasmodium falciparum protein kinase 6 (PK6, PF3D7_1337100) (UniProt Q8IDW1); test: PfPK6 kinase inhibitors, biochemical, TCAMS library (AID 1159586); conditions: recombinant PfPK6, Kinase-Glo ATP depletion luminescence
[7] = biological target: Protein kinase 7 (PK7), Plasmodium falciparum 3D7 (PF3D7_0213400) (UniProt Q7YTF7); test: inhibition of Plasmodium PK7 catalytic activity – biochemical, TCAMS antimalarial set, Kinase-Glo luminescence (AID 1159587); conditions: recombinant PfPK7, Kinase-Glo ATP depletion luminescence
[8] = biological target: Calcium-dependent protein kinase 4 (Plasmodium falciparum (isolate 3D7)) (UniProt Q8IBS5); test: PfCDPK4 kinase inhibitors, biochemical, TCAMS library (AID 1159588; cut-off not given, nearly all actives have IC50 up to about 0.91 µM); conditions: recombinant PfCDPK4, Kinase-Glo ATP depletion luminescence
Calcium-dependent protein kinase 4 (Plasmodium falciparum (isolate 3D7)), sequence (Q8IBS5 whole entry, looked up): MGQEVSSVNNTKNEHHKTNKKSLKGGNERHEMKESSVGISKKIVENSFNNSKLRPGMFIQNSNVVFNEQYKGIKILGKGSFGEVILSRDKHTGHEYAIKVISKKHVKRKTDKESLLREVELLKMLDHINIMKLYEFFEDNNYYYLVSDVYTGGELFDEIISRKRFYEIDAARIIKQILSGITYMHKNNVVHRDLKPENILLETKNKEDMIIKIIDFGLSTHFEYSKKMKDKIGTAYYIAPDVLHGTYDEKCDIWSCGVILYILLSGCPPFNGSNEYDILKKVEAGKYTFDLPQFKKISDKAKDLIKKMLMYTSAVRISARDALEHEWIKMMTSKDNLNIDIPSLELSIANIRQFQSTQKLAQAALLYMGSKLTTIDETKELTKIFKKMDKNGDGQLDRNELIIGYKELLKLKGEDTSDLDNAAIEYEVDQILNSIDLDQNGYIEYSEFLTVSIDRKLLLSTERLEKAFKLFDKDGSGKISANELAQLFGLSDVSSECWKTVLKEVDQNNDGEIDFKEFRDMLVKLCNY

Plasmodium falciparum protein kinase 6 (PK6, PF3D7_1337100), sequence (Q8IDW1 1-305): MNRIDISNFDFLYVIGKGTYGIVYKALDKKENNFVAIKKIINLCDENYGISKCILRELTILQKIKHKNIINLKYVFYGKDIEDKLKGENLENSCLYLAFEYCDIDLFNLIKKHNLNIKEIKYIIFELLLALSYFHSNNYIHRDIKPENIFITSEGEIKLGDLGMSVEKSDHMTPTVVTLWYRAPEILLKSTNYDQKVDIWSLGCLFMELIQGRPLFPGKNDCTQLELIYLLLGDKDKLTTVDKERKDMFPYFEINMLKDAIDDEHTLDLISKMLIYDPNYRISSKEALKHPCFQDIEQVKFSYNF
Protein kinase 7 (PK7), Plasmodium falciparum 3D7 (PF3D7_0213400), sequence (Q7YTF7 1-343): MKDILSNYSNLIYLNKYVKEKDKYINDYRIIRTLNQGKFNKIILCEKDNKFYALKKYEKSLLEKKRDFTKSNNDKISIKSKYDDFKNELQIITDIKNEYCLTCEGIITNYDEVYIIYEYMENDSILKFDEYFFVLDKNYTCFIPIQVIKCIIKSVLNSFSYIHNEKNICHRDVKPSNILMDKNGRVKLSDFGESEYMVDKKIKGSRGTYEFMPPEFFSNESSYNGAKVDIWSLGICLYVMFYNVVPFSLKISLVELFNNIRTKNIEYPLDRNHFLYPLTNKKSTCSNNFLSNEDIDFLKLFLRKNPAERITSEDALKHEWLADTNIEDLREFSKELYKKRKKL
L-lactate dehydrogenase (Plasmodium falciparum (isolate CDC / Honduras)), sequence (Q27743 whole entry, looked up): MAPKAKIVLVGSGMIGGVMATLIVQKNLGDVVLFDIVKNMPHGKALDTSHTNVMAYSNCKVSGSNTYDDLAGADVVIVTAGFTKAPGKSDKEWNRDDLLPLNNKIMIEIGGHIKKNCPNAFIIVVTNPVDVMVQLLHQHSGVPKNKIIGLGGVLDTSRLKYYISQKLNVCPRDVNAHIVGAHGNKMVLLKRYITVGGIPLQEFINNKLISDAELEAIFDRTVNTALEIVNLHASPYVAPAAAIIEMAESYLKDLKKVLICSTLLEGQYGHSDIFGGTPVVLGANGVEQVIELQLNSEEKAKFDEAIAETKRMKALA
Calcium-dependent protein kinase 1 (Plasmodium falciparum (isolate 3D7)), sequence (P62344 whole entry, looked up): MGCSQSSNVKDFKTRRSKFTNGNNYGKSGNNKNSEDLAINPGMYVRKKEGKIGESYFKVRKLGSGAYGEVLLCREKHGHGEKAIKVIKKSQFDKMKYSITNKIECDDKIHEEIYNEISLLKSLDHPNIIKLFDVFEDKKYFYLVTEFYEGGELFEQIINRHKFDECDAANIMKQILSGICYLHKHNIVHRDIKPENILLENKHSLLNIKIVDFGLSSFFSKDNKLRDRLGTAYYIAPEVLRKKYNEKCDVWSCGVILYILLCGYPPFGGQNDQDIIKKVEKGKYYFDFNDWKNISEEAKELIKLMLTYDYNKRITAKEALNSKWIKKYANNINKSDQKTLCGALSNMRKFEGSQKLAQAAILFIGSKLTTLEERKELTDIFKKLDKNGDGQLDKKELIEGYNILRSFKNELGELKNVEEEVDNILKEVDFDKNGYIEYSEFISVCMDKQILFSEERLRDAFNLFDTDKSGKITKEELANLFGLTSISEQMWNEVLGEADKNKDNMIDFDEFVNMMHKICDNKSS

COc1cc2nc(N3CCN(C(=O)c4cccc(I)c4)CC3)nc(N)c2cc1OC
active: growth inhibition [4] 88%
inactive: growth inhibition [1] 26% | inhibition [2] 11% | inhibition [3] 2% | outcome [5] | outcome [6] | outcome [7] | outcome [8]

CC(C)(C)c1ccc2nc(-c3ccc(/C=C/C(=O)NCc4ccc(Cl)c(Cl)c4)cc3)[nH]c2c1
inactive: growth inhibition [1] 17% | inhibition [2] 41% | inhibition [3] 0% | outcome [5] | outcome [6] | outcome [7] | outcome [8]
active: growth inhibition [4] 97%

C[C@H](NC(=O)c1c(OC2CN(C(c3ccccc3)c3ccccc3)C2)c(-c2ccccc2)nc2ccccc12)C1CCCCC1
inactive: inhibition [2] 0% | inhibition [3] 2% | outcome [5] | outcome [6] | outcome [7] | outcome [8]
active: growth inhibition [1] 74% | growth inhibition [4] 92%

Nc1cccc(C=CC(=O)Nc2ccnc3ccccc23)c1
inactive: inhibition [2] 7% | inhibition [3] -1% | outcome [5] | outcome [6] | outcome [7] | outcome [8]
active: growth inhibition [1] 60% | growth inhibition [4] 98%

CC[C@H](C)CNC(=O)c1ccnc(-c2ccc(CNC3Cc4ccccc4C3)cc2)c1
active: growth inhibition [1] 87% | growth inhibition [4] 102%
inactive: inhibition [2] 18% | inhibition [3] -3% | outcome [5] | outcome [6] | outcome [7] | outcome [8]

O=C(Nc1ccc(Oc2ccccc2)cc1)N(Cc1ccc(-c2ccc(CN3CCNCC3)cc2)cc1)C1CCN(Cc2ccccc2)CC1
inactive: inhibition [2] 31% | inhibition [3] -1% | outcome [5] | outcome [6] | outcome [7] | outcome [8]
active: growth inhibition [1] 73% | growth inhibition [4] 101%

Cc1nc(N)nc(N)c1OCCCCCCOc1ccccc1
inactive: growth inhibition [1] -3% | inhibition [3] -2% | outcome [5] | outcome [6] | outcome [7] | outcome [8]
active: inhibition [2] 59% | growth inhibition [4] 95%

O=c1ccc2ccc(F)c3c2n1CC3CN1CCC(NCc2cccc(-c3cccs3)c2)CC1 (stereo not given)
active: growth inhibition [1] 75% | growth inhibition [4] 100%
inactive: inhibition [2] 17% | inhibition [3] 0% | outcome [5] | outcome [6] | outcome [7] | outcome [8]

Cc1cc(N[C@@H](Cc2ccccc2)C(=O)NCCOc2ccccc2)nc(NCc2ccccc2C)n1
active: growth inhibition [1] 80% | growth inhibition [4] 100%
inactive: inhibition [2] 32% | inhibition [3] -3% | outcome [5] | outcome [6] | outcome [7] | outcome [8]

O=C(Nc1cccc(CN2CCN(C(=O)c3cccc(Cl)c3)CC2)c1)c1cccs1
active: growth inhibition [1] 94% | growth inhibition [4] 94%
inactive: inhibition [2] 17% | inhibition [3] -6% | outcome [5] | outcome [6] | outcome [7] | outcome [8]

CN(Cc1ccccc1)C1CCCN(c2cc(NC(=O)c3ccc(F)cc3)ccn2)C1 (stereo not given)
active: growth inhibition [1] 95% | growth inhibition [4] 93%
inactive: inhibition [2] 7% | inhibition [3] 0% | outcome [5] | outcome [6] | outcome [7] | outcome [8]

COc1cc(NC2CCCC(NCc3cn(S(=O)(=O)c4ccccc4)c4ccccc34)C2)nc2ccccc12 (stereo not given)
inactive: inhibition [2] 4% | inhibition [3] 2% | outcome [5] | outcome [6] | outcome [7] | outcome [8]
active: growth inhibition [1] 61% | growth inhibition [4] 100%

COc1ccc(-n2ccnc2SCC(=O)Nc2cccc(C(F)(F)F)c2)c(OC)c1
inactive: inhibition [2] -10% | inhibition [3] 3% | outcome [5] | outcome [6] | outcome [7] | outcome [8]
active: growth inhibition [1] 88% | growth inhibition [4] 98%

COc1ccc(NC(=O)[C@H](CC(C)C)Nc2ccnc(NCCc3ccc(F)cc3)n2)cc1
active: growth inhibition [4] 86%
inactive: growth inhibition [1] 22% | inhibition [2] -6% | inhibition [3] -2% | outcome [5] | outcome [6] | outcome [7] | outcome [8]

Cc1ccc(Nc2nnc(SCC(=O)Nc3ccc(CN4CCCC4)cc3)s2)cc1
active: growth inhibition [4] 91%
inactive: growth inhibition [1] -2% | inhibition [2] 4% | inhibition [3] -2% | outcome [5] | outcome [6] | outcome [7] | outcome [8]

COc1cc(Cc2cnc(N)nc2N)cc(OC)c1OCCCCCN1C(=O)c2ccccc2C1=O
inactive: growth inhibition [1] 4% | inhibition [2] 5% | inhibition [3] 3% | outcome [5] | outcome [6] | outcome [7] | outcome [8]
active: growth inhibition [4] 97%

COC(=O)c1cccc(CNCc2cccc(-c3ccc(-c4nc5ccc(C(F)(F)F)cc5[nH]4)cc3)c2)c1
active: growth inhibition [1] 83% | growth inhibition [4] 102%
inactive: inhibition [2] 13% | inhibition [3] 3% | outcome [5] | outcome [6] | outcome [7] | outcome [8]

O=C(NCc1cccc(C(F)(F)F)c1)C1CCCN(C(=O)c2ccc(O)c(-c3ccc(Cl)c(Cl)c3)c2)C1 (stereo not given)
active: growth inhibition [4] 94%
inactive: growth inhibition [1] 32% | inhibition [2] 1% | inhibition [3] 6% | outcome [5] | outcome [6] | outcome [7] | outcome [8]

CCN(CCNC(=O)Cn1c(C)cc2cc([N+](=O)[O-])ccc21)c1cccc(C)c1
active: growth inhibition [1] 95% | growth inhibition [4] 97%
inactive: inhibition [2] -3% | inhibition [3] 6% | outcome [5] | outcome [6] | outcome [7] | outcome [8]

O=C(/C=C/c1ccc(Cl)c(Cl)c1)NCCCCCN1CCC(c2c[nH]c3ccc(O)cc23)CC1
inactive: growth inhibition [1] 0% | inhibition [2] 20% | inhibition [3] 3% | outcome [5] | outcome [6] | outcome [7] | outcome [8]
active: growth inhibition [4] 101%

O=C(Nc1cccc(F)c1)c1ccc(C(=O)NC2CCN(CC3CCCCC3)CC2)cc1
inactive: growth inhibition [1] 16% | inhibition [2] 22% | inhibition [3] -7% | outcome [5] | outcome [6] | outcome [7] | outcome [8]
active: growth inhibition [4] 96%

NC(N)=Nc1nc(-c2cccc(NC(=O)CCCCCCCON3C(N)=NC(N)=NC34CCCCC4)c2)cs1
active: growth inhibition [1] 89% | growth inhibition [4] 96%
inactive: inhibition [2] 1% | inhibition [3] -8% | outcome [5] | outcome [6] | outcome [7] | outcome [8]

O=C(N[C@@H](CC1CCCCC1)C(=O)NCCN1CCCC1)c1ccc(O)c(-c2cccc(C(F)(F)F)c2)c1
inactive: inhibition [2] -11% | inhibition [3] -4% | outcome [5] | outcome [6] | outcome [7] | outcome [8]
active: growth inhibition [1] 55% | growth inhibition [4] 99%

CCNc1cc(CCCC(=O)OCC)nc(Nc2ccc(C)cc2)n1
inactive: inhibition [2] 17% | inhibition [3] -4% | outcome [5] | outcome [6] | outcome [7] | outcome [8]
active: growth inhibition [1] 63% | growth inhibition [4] 101%

CC(C)C(=O)NC(c1ccc(N(C)C)cc1)c1cc(Cl)c2cccnc2c1O (stereo not given)
inactive: inhibition [3] 2% | outcome [5] | outcome [6] | outcome [7] | outcome [8]
active: growth inhibition [1] 64% | inhibition [2] 61% | growth inhibition [4] 87%

Cc1oc(-c2ccccc2)nc1CCOc1ccc(C[C@H](Nc2ccccc2C(=O)c2ccccc2)C(=O)NCc2ccccn2)cc1
inactive: inhibition [2] -2% | inhibition [3] -1% | outcome [5] | outcome [6] | outcome [7] | outcome [8]
active: growth inhibition [1] 54% | growth inhibition [4] 88%

CCCCCCN1CCCN(Cc2cccc(C(=O)Nc3ccc(C(C)(C)C)cc3)c2)CC1
active: growth inhibition [4] 93%
inactive: growth inhibition [1] 23% | inhibition [2] 41% | inhibition [3] 0% | outcome [5] | outcome [6] | outcome [7] | outcome [8]

Fc1ccc2nc(-c3ccc(-c4cccc(CN5CCN(c6ccncc6)CC5)c4)cc3)[nH]c2c1
inactive: inhibition [3] -3% | outcome [5] | outcome [6] | outcome [7] | outcome [8]
active: growth inhibition [1] 101% | inhibition [2] 66% | growth inhibition [4] 100%

COc1ccc(NC(=O)Nc2ccc(Nc3nc(C)cc(N4CCCC4)n3)cc2)cc1
inactive: inhibition [2] 14% | inhibition [3] -2% | outcome [5] | outcome [6] | outcome [7] | outcome [8]
active: growth inhibition [1] 100% | growth inhibition [4] 101%

COc1ccc2ncc(F)c([C@H](O)CN3CCC(NCc4cc5c(cn4)OCCO5)CC3)c2c1
inactive: inhibition [2] 5% | inhibition [3] 7% | outcome [5] | outcome [6] | outcome [7] | outcome [8]
active: growth inhibition [1] 97% | growth inhibition [4] 101%

CC(C)CCCC(C)(C)NC[C@@H](O)[C@H](Cc1ccccc1)NC(=O)c1cc(NC(C)C)cc(N2CCCCS2(=O)=O)c1F
inactive: inhibition [2] 11% | inhibition [3] -3% | outcome [5] | outcome [6] | outcome [7] | outcome [8]
active: growth inhibition [1] 99% | growth inhibition [4] 98%

CCN(CC)Cc1cccc(-c2cc3c(-c4ccc(C(=O)O)c(C(C)C)c4)ccnc3[nH]2)c1OC
inactive: inhibition [3] -2% | outcome [5] | outcome [6] | outcome [7] | outcome [8]
active: growth inhibition [1] 99% | inhibition [2] 57% | growth inhibition [4] 99%

O=C(Nc1cccc(-c2cccc(-c3nc4ccccc4[nH]3)c2)c1)Nc1ccc(F)c(F)c1F
inactive: inhibition [3] -1% | outcome [5] | outcome [6] | outcome [7] | outcome [8]
active: growth inhibition [1] 95% | inhibition [2] 78% | growth inhibition [4] 98%

COc1ccc(-n2c(=O)c3c(n4c(SC(C)C)nnc24)-c2ccccc2CC32CCCCC2)cc1
inactive: growth inhibition [1] 15% | inhibition [2] -3% | inhibition [3] -1% | outcome [5] | outcome [6] | outcome [7] | outcome [8]
active: growth inhibition [4] 99%

O=C(Nc1ccc([N+](=O)[O-])cc1)Nc1cc(OCC(F)(F)F)cc(OCC(F)(F)F)c1
active: growth inhibition [1] 100% | inhibition [2] 71% | growth inhibition [4] 100%
inactive: inhibition [3] 5% | outcome [5] | outcome [6] | outcome [7] | outcome [8]

Oc1cccc(Nc2nc(NCC3CCCO3)c3ccccc3n2)c1 (stereo not given)
active: growth inhibition [1] 87% | growth inhibition [4] 100%
inactive: inhibition [2] -9% | inhibition [3] -1% | outcome [5] | outcome [6] | outcome [7] | outcome [8]

CCCCCCOc1ccc(C(=O)NCCCC2CCCN(CCCCCNC(=O)C=Cc3ccc(Cl)c(Cl)c3)C2)cc1 (stereo not given)
inactive: growth inhibition [1] 12% | inhibition [2] 20% | inhibition [3] 2% | outcome [5] | outcome [6] | outcome [7] | outcome [8]
active: growth inhibition [4] 96%

COc1ccc2sc(CNCCCNc3cc(=O)c4ccccc4[nH]3)c(Cl)c2c1
inactive: growth inhibition [1] 42% | inhibition [2] 1% | inhibition [3] -4% | outcome [5] | outcome [6] | outcome [7] | outcome [8]
active: growth inhibition [4] 85%

COc1ccccc1C1CCN(CCCCNC(=O)c2ccc(/C=C/c3cc(Cl)cc(Cl)c3)cc2)CC1
active: growth inhibition [4] 96%
inactive: growth inhibition [1] 30% | inhibition [2] 36% | inhibition [3] 9% | outcome [5] | outcome [6] | outcome [7] | outcome [8]

CS(=O)(=O)c1cccc(-c2cnc3[nH]cc(-c4ccc(CCC(=O)O)cc4)c3c2)c1
inactive: inhibition [2] 1% | inhibition [3] -6% | outcome [5] | outcome [6] | outcome [7] | outcome [8]
active: growth inhibition [1] 99% | growth inhibition [4] 97%
